Our source for the growth inhibition values is PubChem BioAssay (NCI).

SMILES strings stand for the structures. The panel holds about 79,000 compounds, 15% with a hit somewhere; the sample as a whole holds those more often. A number with no mark means an inactive call. The source made the active and inactive calls. Cut-off read from the data, not from the text of the source: active = growth inhibition above about 70%; inactive = the rest.

A short description of the experiment: NCI Yeast Anticancer Drug Screen. Data for the rad52 strain (AID 147).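 Note: 0% = growth of vehicle-treated control cultures.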 To be noted: S. cerevisiae rad52 mutant growth inhibition, active compounds read high. As to the method: Growth inhibition of yeast strains with defined genetic alterations is measured as a screen for potential anti-cancer activity. Selected strains with alterations in DNA damage repair or cell cycle control were exposed to compounds and growth inhibition was measured relative to vehicle treated controls. The strain used in this assay is rad52

For `OCC(O)C(O)CO` (stereo not given) (tested in a mixture with another compound), the growth inhibition by setting is: (at 1.2 µM) -2%; (at 3.7 µM) -3%; (at 11.0 µM) -1%; (at 33.0 µM) -4%; (at 100.0 µM) 8%.
`Cn1cnc(N)c1C(=N)[Se]`: the growth inhibition (at 1.2 µM) was 7%; the growth inhibition (at 3.7 µM) is 26%; the growth inhibition (at 11.0 µM) was 70% (active); the growth inhibition (at 33.0 µM) was 95% (active); the growth inhibition (at 100.0 µM) is 95% (active).
With `CCCCCCCCCCCCCCCCP(=O)(O)OCC(N)C(=O)O` (stereo not given), the growth inhibition was -5% (at 1.2 µM); -40% (at 3.7 µM); -38% (at 11.0 µM); -15% (at 33.0 µM); 95% (active) (at 100.0 µM).
On the same counts, the results for `C=CC[N+]12CN3CN(CN(C3)C1)C2` are -8%, 5%, -11%, -5% and 29%.
`CC[C@](O)(C(=O)O)c1cc2n(c(=O)c1CO)Cc1cc3ccccc3nc1-2`: the growth inhibition is 92% (active) (at 1.2 µM); 94% (active) (at 3.7 µM); 95% (active) (at 11.0 µM); 96% (active) (at 33.0 µM); 96% (active) (at 100.0 µM).
Turning to `CO[C@H](/C(C)=C/C=C/C(C)=C/c1coc(C)n1)[C@H](C)[C@H]1C[C@@H](O)[C@@]2(C)O[C@H]2/C=C/[C@@H](C)[C@@H]2C[C@@H](CC(=O)O2)C[C@H]2O[C@@H]2C(=O)O1`, the growth inhibition was 6% (at 1.2 µM); -2% (at 3.7 µM); 14% (at 11.0 µM); 17% (at 33.0 µM); 93% (active) (at 100.0 µM).
On the same counts, the results for `Oc1ccc(Cl)cc1Cc1ccccc1` are -21%, 4%, 70% (active), 98% (active) and 98% (active).
In the case of `CCCN(CCC)c1c([N+](=O)[O-])cc(S(N)(=O)=O)cc1[N+](=O)[O-]`, the growth inhibition (at 1.2 µM) is 8%; the growth inhibition (at 3.7 µM) is 25%; the growth inhibition (at 11.0 µM) was 28%; the growth inhibition (at 33.0 µM) is 60%; the growth inhibition (at 100.0 µM) is 23%.
